This note sets out measurements from PubChem BioAssay AID1009 (NMMLSC, 2008).

SMILES strings stand for the structures. About 200 (0.11%) of roughly 190,000 compounds were called active. Rule as the data show it: active = inhibition above about 40%. The list comes from a sample in which actives are over-represented; it also holds similar structures and randomly drawn compounds.

For the test, the target named is Induced myeloid leukemia cell differentiation protein Mcl-1 (Homo sapiens) (UniProt Q07820). The experiment in a line: inhibitors of Bim peptide binding to Mcl-1, primary screen, biochemical, bead-based flow cytometry, multiplex (AID 1009).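 Also: 0% = no compound tracer wells and 100% = peptide blocker.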 The following applies: Bim peptide-Mcl-1 binding, at 10 µM, hits give high values. On the technique in general: Flow cytometry measures light scatter and fluorescence of single cells or particles in a stream.
Sequence of Induced myeloid leukemia cell differentiation protein Mcl-1 (Homo sapiens) (Q07820 whole entry, looked up): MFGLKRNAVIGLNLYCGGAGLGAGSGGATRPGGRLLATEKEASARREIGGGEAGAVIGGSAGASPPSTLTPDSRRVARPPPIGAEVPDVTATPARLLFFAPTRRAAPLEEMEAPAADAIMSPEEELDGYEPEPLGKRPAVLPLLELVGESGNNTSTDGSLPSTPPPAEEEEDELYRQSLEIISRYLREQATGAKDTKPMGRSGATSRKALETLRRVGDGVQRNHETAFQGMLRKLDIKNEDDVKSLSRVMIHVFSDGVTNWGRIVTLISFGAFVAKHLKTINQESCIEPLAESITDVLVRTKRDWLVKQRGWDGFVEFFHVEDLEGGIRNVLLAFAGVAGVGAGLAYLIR
For orientation: inhibition means the change of the read-out against control, counted positive when it falls. For `COCCNC(=O)CCCn1c(=O)c2ccccc2n(Cc2cccc([N+](=O)[O-])c2)c1=O`, the inhibition is 0% (inactive).

On to `CC(=O)Nc1ccc(-c2csc(NC=C3C(=O)OC(C)(C)OC3=O)n2)cc1`, for which the inhibition was -8% (inactive). The figure for `Cc1nc2cc(NCc3cccs3)ccc2n1C` is -1% (inactive); for `CSc1ccc(/C=C/C(=O)NC23CC4CC(CC(C4)C2)C3)cc1` it is -2% (inactive). In the case of `Cc1ccc(C(=O)COC(=O)c2cccc(N3C(=O)c4c(C)nc5ccccc5c4C3=O)c2)cc1C`, the inhibition was -5% (inactive).

As for `COc1cccc(NC(=O)COC(=O)CCOc2ccccc2OC)c1`, the inhibition is 0% (inactive). The figure for `O=C(CCSc1ccccc1)N1CCN(c2ccccc2F)CC1` is -2% (inactive); for `Cc1cc(C)nc(Nc2ncn[nH]2)n1` it is 1% (inactive). As for `O=C(Nc1ccc(F)cc1)C1CCN(C(=O)c2ccc([N+](=O)[O-])cc2)CC1`, the figure is 0% (inactive); as for `CCc1cc(C(=O)OC)c(NC(=O)CC2Sc3ccc(C(F)(F)F)cc3NC2=O)s1` (stereo unspecified), -1% (inactive); as for `Cn1c(-c2sccc2OCc2cccc(C(F)(F)F)c2)n[nH]c1=S`, -4% (inactive).

For `COC(=O)c1ccc(NC(=O)CSc2nncc3ccc(OC)c(OC)c23)cc1`, the inhibition was 1% (inactive).

`Cc1cc(C)c(C(N)=O)c(Cl)n1`: the inhibition is 0% (inactive). With `COCCCNC(=S)N1CCCC(c2nc3cc(C)c(C)cc3[nH]2)C1` (stereo unspecified), the inhibition is 6% (inactive). As for `COc1ccc2oc(=O)c(C(=O)N3CCCC3)cc2c1`, the figure is 3% (inactive); as for `Cc1c(CCOC(=O)c2cc([N+](=O)[O-])ccc2Cl)sc[n+]1CCCCS(=O)(=O)[O-]`, -1% (inactive). As for `COc1cccc(CNC(=O)c2n[nH]c3ccccc23)c1`, the inhibition is 0% (inactive).

As to `S=c1[nH]cc(-c2ccc(Cl)cc2)n1-c1ccccc1`, the inhibition is 3% (inactive). For `Cc1ccc(S(=O)(=O)N(C)C)cc1NC(=O)COC(=O)C1COc2ccccc2O1` (stereo unspecified), the inhibition was 3% (inactive). In the case of `Nc1[nH][nH]c(=O)c1N=Nc1ccc2c(c1)OCO2`, the inhibition was 0% (inactive). As for `CN(C)c1ccc(C(CC(=O)O)C(=O)O)cc1` (stereo unspecified), the figure is -1% (inactive); as for `O=C(CCN1C(=O)c2ccncc2C1=O)Nc1cc(F)ccc1F`, 0% (inactive). As for `CCOC(=O)Cc1ncccc1C(=O)Nc1ccc(OC(F)(F)F)cc1`, the figure is -7% (inactive). As for `CC(C)N(C)C(=O)CCc1nnc(CCc2c[nH]c3ccccc23)o1`, the figure is -3% (inactive); as for `Cc1ccc(CN2CCN(Cc3ccccc3-c3ccco3)CC2CCO)o1` (stereo unspecified), -1% (inactive); as for `CCCCC(CC)CNC(=O)C(=O)C1C(=O)Nc2ccccc21` (stereo unspecified), -2% (inactive).

Take `CCO[C@H]1OC(C(=O)N2CCOCC2)=C[C@@H](c2ccc3c(c2)OCO3)[C@@H]1CCCO`: the inhibition is -2% (inactive). The figure for `COc1ccccc1NC(=O)C[n+]1ccccc1` is 0% (inactive); for `COc1ccc(-c2ccc(CNCCCN3CCOCC3)o2)cc1Cl` it is 2% (inactive).

Consider `CCCn1c(C(O)c2ccc(OCC)cc2)nc2ccccc21` (stereo unspecified), for which the inhibition was 0% (inactive). For `COC(=O)CNC(=O)c1ccc(OC2CCN(C(=O)C3CC3)CC2)cc1`, the inhibition is -2% (inactive).

As for `CC(=O)N1CCN(S(=O)(=O)c2ccc(C)c([N+](=O)[O-])c2)C1C(C)C` (stereo unspecified), the inhibition is 0% (inactive). For the compound `Cc1ccc(S(=O)(=O)NCCC(c2ccccc2)c2ccccc2)cc1C(=O)O`, the inhibition was 1% (inactive). The figure for `Cc1ccc(S(=O)(=O)NC(=O)COc2ccccc2C)cc1` is 51% (active); for `CN1CCN(CCNC(=O)Nc2ccc([N+](=O)[O-])cc2)CC1` it is -3% (inactive); for `C=CCC(CC=C)(C(N)=O)c1ccccc1` it is 3% (inactive).

Consider `Cc1c(C(=O)NC(=S)NCc2cccnc2)oc2ccccc12`, for which the inhibition was 0% (inactive). Regarding `Cc1ccc(C)c(Cn2cnc3c(oc4ccccc43)c2=O)c1`, the inhibition was -1% (inactive). The figure for `COc1ccc(S(=O)(=O)NC(C)C)cc1C(=O)NC1CCCCC1` is -1% (inactive); for `O=C(Nc1ccc2oc(-c3ccccc3F)nc2c1)c1ccco1` it is -3% (inactive).

Take `Cc1ccc(NN=Nc2nc3c([nH]2)c(=O)n(C)c(=O)n3C)cc1`: the inhibition was -7% (inactive). As for `CCCCC1S/C(=N/N=C/c2cccs2)NC1=O` (stereo unspecified), the figure is -1% (inactive); as for `O=C(/C=C/c1cnc2ccccc2n1)NC1CCCCCC1`, -22% (inactive); as for `COc1ccc(Cl)cc1N(CC(=O)N/N=C/c1ccc(OCC(N)=O)cc1)S(C)(=O)=O`, 1% (inactive). As for `CCCn1c(C(O)c2cc(OC)ccc2OC)nc2ccccc21` (stereo unspecified), the figure is 80% (active); as for `NS(=O)(=O)c1ccc(NC(=O)COC(=O)c2ccco2)cc1`, 1% (inactive). With `CC(C)(C)NC(=O)c1ccc(Cn2cc(C(F)(F)F)ccc2=O)cc1`, the inhibition is -1% (inactive). As to `CCc1nn(CCCN2CCN(c3cccc(Cl)c3)CC2)c(=O)n1CCOc1ccccc1`, the inhibition is 0% (inactive). Take `Cc1ccc(Cl)c(NC(=O)CN2CCN(C=O)CC2)c1`: the inhibition was 0% (inactive). As for `CC(C(=O)NCC1CCCCC1)N(C)Cc1cccc(Cl)c1` (stereo unspecified), the figure is -1% (inactive). The figure for `COc1ccccc1CNS(=O)(=O)c1ccc(C)cc1` is -2% (inactive); for `O=[N+]([O-])c1ccc(F)cc1Oc1nc(-c2cccnc2)nc2ccccc12` it is 4% (inactive); for `Cc1cccc(C(=O)OCC(=O)NCC(C)C)c1O` it is 4% (inactive).

With `COCCNC(=O)NC(=O)COC(=O)C1(c2ccc(Cl)cc2)CC1`, the inhibition is 0% (inactive). As for `CC(C)C(=O)NCc1cc(-c2ccc(Cl)cc2)no1`, the figure is -2% (inactive); as for `Cc1cc(NC(=O)CN2C(=O)NC(CCc3ccccc3)C2=O)no1` (stereo unspecified), -1% (inactive). With `O=C(c1ccc(OC2CCN(Cc3ccccn3)CC2)cc1)N1CCCCCC1`, the inhibition was -4% (inactive). As for `COCCn1c(=NC(=O)c2ccccc2[N+](=O)[O-])sc2cc(S(C)(=O)=O)ccc21`, the figure is -2% (inactive); as for `CCN(CC)C(=O)C(=O)c1cn(CC(=O)NCc2ccc3c(c2)OCO3)c2ccccc12`, 0% (inactive).

In the case of `CC1CCCC(NC(=O)c2cccc(N3CCCC3=O)c2)C1C` (stereo unspecified), the inhibition is 1% (inactive). Regarding `CCOC(=O)/C(C#N)=C/c1ccc(N2CCCCC2)cc1`, the inhibition was 0% (inactive). As for `Cc1nn(CC(=O)NCc2ccccn2)c(C)c1[N+](=O)[O-]`, the inhibition is 0% (inactive). On to `CCOC(=O)N1CCC(NC(=O)COc2cc(=O)n(C)c3ccccc23)CC1`, for which the inhibition is -1% (inactive).

As to `Cc1ccc2c(c1)C1CN(C)CCC1N2C(=S)Nc1ccc(OC(F)F)cc1` (stereo unspecified), the inhibition is -1% (inactive). The figure for `CC(=O)N1CCN(S(=O)(=O)c2c(F)cc(F)c(Cl)c2F)CC1` is -1% (inactive); for `CCN1CCN(C(=O)CN(C)S(=O)(=O)c2ccc3ccccc3c2)CC1` it is 0% (inactive). The figure for `O=C(c1ccc(F)cc1)N1CCC(n2nnc3ccccc32)CC1` is -2% (inactive). As for `O=C1CS(=O)CN1c1ccc(Oc2ccccc2)cc1` (stereo unspecified), the figure is 0% (inactive). On to `COc1cccc(NC(=S)C(C#N)=C2N(C)c3ccccc3N2C)c1`, for which the inhibition was -1% (inactive). As for `O=C(COC(=O)CCCSc1nc2ccccc2[nH]1)Nc1ccc(Oc2ccccc2)cc1`, the figure is 2% (inactive). The figure for `CCCCN(CC)CCNC(=O)CCNC(=O)Cn1ccc2ccccc2c1=O` is -4% (inactive); for `CCCNC(=O)OC[C@H]1O[C@H](CCO/N=C/[C@@H](NS(=O)(=O)c2ccc(C)cc2)[C@H](C)/C=C/CC(=O)OC)C=C[C@@H]1Oc1ccc(OC)cc1` it is -2% (inactive). As for `CCN(CC)S(=O)(=O)c1ccc(N2CCOCC2)c(NC(=O)C2COc3ccccc3O2)c1` (stereo unspecified), the figure is 2% (inactive).

For the compound `COc1cccc(NC(=O)C(Sc2nc3ccccc3c(=O)n2CC(C)C)c2ccccc2)c1` (stereo unspecified), the inhibition is -1% (inactive). As for `COc1ccc(/C=N/OCC(=O)N(Cc2ccccc2)c2ccccc2C(=O)O)cc1`, the figure is -1% (inactive); as for `Cc1ccc(S(=O)(=O)/N=C(\N)c2ccc(F)cc2)cc1`, 0% (inactive). As for `Cc1ccc(C(=O)O)cc1NC(=O)c1ccc(Cn2nc(C)c(Cl)c2C)o1`, the figure is 1% (inactive). The figure for `Oc1ccc(-c2nncn2-c2ccccc2)cc1` is 0% (inactive); for `COc1ccnc(Oc2ccccc2)c1-c1ncn[nH]1` it is -2% (inactive); for `CCC(=O)NCc1cc(-c2nn(C)c(=O)c3ccccc23)ccc1OC` it is -1% (inactive). For the compound `Cc1ccc(S(=O)(=O)N2CCN(C(=O)c3cccs3)CC2)cc1`, the inhibition is -5% (inactive).
